Laboratory results taken from PubChem BioAssay (NCATS).
Inconclusive results are not listed. Calls of active or inactive are those of the source. Unless noted, the call rests on the fitted dose curve; in most records, active means well fitted curve in the direction sought with a large enough effect; inconclusive means small, poorly fitted or top-dose-only effect, or another doubt; inactive means no such curve, though single readings can be large; an effect the other way counts as inactive or inconclusive.

Key:
[1] = target: Bile acid receptor (Homo sapiens) (UniProt Q96RI1); assay: qHTS assay for small molecule agonists of farnesoid X receptor signaling (AID 588527; calls by dose curve;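 further: series mostly up to about 77 µM; 0% = vehicle basal and 100% = reference agonist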); details: HEK293T FXR-UAS-bla, beta-lactamase ratio, 16 h; activation: stronger effect = higher value
How it was run: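 Read-out: beta-lactamase reporter fluorescence with CCF4 substrate in GeneBLAzer FXR-UAS-bla HEK293T cells, after 16 h compound exposure at 37 C. Response scaled between DMSO basal (0%) and chenodeoxycholic acid at 100 uM (100%).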

[2] = target: Peroxisome proliferator-activated receptor delta (Homo sapiens) (UniProt Q03181); assay: qHTS assay for small molecule agonists of peroxisome proliferator-activated receptor delta signaling (AID 588534; calls by dose curve;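 further: 0% = DMSO basal wells and 100% = positive control agonist at 10 µM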)
How it was run: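 Reporter cells were plated and held 5 hrs at 37 C before compounds were added. After 18 hrs at 37 C, CCF4 dye was loaded for 2 hrs at RT and fluorescence measured.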

[3] = qHTS assay for small molecule antagonists of peroxisome proliferator-activated receptor delta signaling (AID 588535); details: HEK293T PPARd-UAS-bla, beta-lactamase FRET ratio, 18 h; 460 nm channel;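 further: cells co-treated with a PPAR-delta agonist as stimulator during compound exposure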
How it was run: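 GeneBLAzer PPAR-delta-UAS-bla HEK293T cells in medium with 2% charcoal/dextran FBS were preincubated 5 hrs at 37 C, then given compounds, incubated 18 hrs at 37 C, and read by CCF4 beta-lactamase fluorescence; IC50 from Hill fits.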

[4] = target: Vitamin D3 receptor (Homo sapiens) (UniProt P11473); assay: qHTS assay for small molecule antagonists of vitamin D receptor signaling (AID 588541; calls by dose curve;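 further: receptor activated by calcitriol during compound treatment; series mostly up to about 77 µM; on the % scale 0 is the no-effect control and ±100 the full control effect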)
How it was run: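 VDR-UAS-bla HEK293T cells (2000/well, 2% charcoal-stripped FBS) were treated with titrated compounds plus 1-alpha,25-dihydroxyvitamin D3 (50 nM or 3 nM final) for 16 h at 37 C. CCF4 beta-lactamase fluorescence was read; Hill fits gave IC50.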

[5] = target: Vitamin D3 receptor (Homo sapiens) (UniProt P11473); assay: qHTS assay for small molecule agonists of vitamin D receptor signaling (AID 588543; calls by dose curve;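 further: 0% = DMSO basal and 100% = reference agonist control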)
How it was run: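 GeneBLAzer VDR-UAS-bla HEK293T cells in 2% charcoal-stripped FBS medium were dosed with compound titrations for 16 h at 37 °C; CCF4 β-lactamase readout (405 nm ex, 460/530 nm em). EC50 and efficacy from Hill fits, normalized to 50 nM calcitriol (100%) and DMSO (0%).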

[6] = target: Thyroid hormone receptor beta (Homo sapiens) (UniProt P10828); assay: qHTS assay for small molecule agonists of thyroid hormone receptor beta signaling (AID 588545; calls by dose curve;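 further: 0% = DMSO only and 100% = 10 nM T3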)
How it was run: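 Compounds were tested as agonists in TR-UAS-bla-GripTite HEK 293 cells. After 18 hrs at 37 C, CCF4 substrate was added and fluorescence read after 2 hrs at room temperature.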

[7] = qHTS assay for small molecule antagonists of retinoid X receptor alpha signaling (AID 588546; active means well fitted inhibition curve with a large enough effect in the signal ratio, with a control signal flat, not every such curve was filed as active; the % refers to the signal ratio;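 further: cells stimulated with 9-cis-retinoic acid as agonist; on the % scale 0 is the no-effect control and ±100 the full control effect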); details: HEK293T RXRa-UAS-bla, beta-lactamase ratio, antagonist mode; measured here: W530 green channel, cytotoxicity proxy
How it was run: (§1)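 Beta-lactamase reporter inhibition, read as CCF4 fluorescence ratio (ex 405, em 460/530 nm) after 2 h at RT. HEK293T UAS-bla cells, 2500/well, were stimulated with 9-cis-RA at 500 or 100 nM final alongside test compound for 18 h at 37 C.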

[8] = target: Retinoic acid receptor RXR-alpha (Homo sapiens) (UniProt P19793); assay: as above; details: HEK293T RXRa-UAS-bla, beta-lactamase ratio, antagonist mode
How it was run: as §1

[9] = target: Thyroid hormone receptor beta (Homo sapiens) (UniProt P10828); assay: qHTS assay for small molecule antagonists of thyroid hormone receptor beta signaling (AID 588547; active means well fitted inhibition curve with a large enough effect in the signal ratio, with a control signal flat, not every such curve was filed as active; the % refers to the signal ratio;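 further: cells stimulated with 0.4 nM T3 agonist during compound exposure; series mostly up to about 77 µM; on the % scale 0 is the no-effect control and ±100 the full control effect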); details: TR-UAS-bla HEK293, beta-lactamase ratio, antagonist mode, 18 h
How it was run: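 TR-UAS-bla GripTite HEK293 cells in 2% charcoal/dextran FBS medium were preincubated 4 h at 37 C, given compound (0.59 nM to 92 uM) plus 0.4 nM T3 (final) for 18 h, then CCF4 for 2 h at RT; Hill fit gave IC50.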

[10] = qHTS assay for small molecule activators of the p53 signaling pathway (AID 651743; active means well fitted activation curve with a large enough effect in the signal ratio, not every such curve was filed as active; the % refers to the signal ratio; further: series mostly up to about 92 µM; % of control where 0% means no effect); details: HCT-116 p53RE-bla, beta-lactamase FRET ratio, 16 h; activation: stronger effect = higher value
How it was run: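 p53RE-bla HCT-116 cells with a stably integrated beta-lactamase reporter under p53 response elements were plated, rested 5 hours at 37 C/5% CO2, then exposed to compounds in DMSO for 16 hours at 37 C. LiveBLAzer B/G FRET substrate was read after 2 hours at room temperature.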

[11] = target: Peroxisome proliferator-activated receptor alpha (Homo sapiens) (UniProt Q07869); assay: qHTS assay for small molecule agonists of the peroxisome proliferator-activated receptor alpha (PPARalpha) signaling pathway (AID 651778); details: PathHunter PPARalpha complementation, chemiluminescence, 6 h; max response: stronger effect = higher value; further: % of control where 0% means no effect
How it was run: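 Cells plated at 2,000/well and held overnight at 37 C, 5% CO2, then compound added by pin tool for 6 hr; after PathHunter detection reagent and 60 min at room temperature, chemiluminescence from enzyme complementation was read.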

[12] = qHTS assay for small molecule agonists of the antioxidant response element (ARE) signaling pathway measured by Nrf2-dependant transcriptional activity - cell viability counter screen (AID 720653; active means well fitted curve in the direction sought with a large enough effect in the repeat runs; an effect the other way counts as inactive or inconclusive; further: on the % scale 0 is the no-effect control and ±100 the full control effect); details: ARE-bla HepG2 viability, CellTiter-Glo ATP luminescence, 16 h; max response: stronger effect = lower value
How it was run: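 ARE-bla HepG2 cells (2,000/well) rested 5 hrs at 37C/5% CO2, then exposed to compounds in DMSO for 16 hrs. Viability was read in the same wells as intracellular ATP by luminescence, 30 min at room temperature after reagent addition.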

[13] = qHTS assay for cell viability of HEK293 cells (AID 743288); details: ATP luminescence (CellTiter-Glo), 18 h; max response: stronger effect = lower value; further: on the % scale 0 is the no-effect control and ±100 the full control effect; nearly all actives have a fitted effect of over 50% in size
How it was run: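 Parental HEK293 cells were seeded at 2,000 cells/well, rested at least 5 h at 37 C, then exposed to compounds in DMSO for 18 h at 37 C. Viability was read as ATP-dependent luciferase luminescence after 30 min at room temperature.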

[14] = qHTS assay for cell viability of the p53RE-bla HCT-116 cell line (AID 743292); further: on the % scale 0 is the no-effect control and ±100 the full control effect; nearly all actives have a fitted effect of over 55% in size
How it was run: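 After plating at 4,000 cells per well and a 5 h rest at 37 C, HCT-116 cells carrying p53RE-bla received test chemicals in DMSO. Sixteen hours later at 37 C, CellTiter-Glo was added and luminescence recorded following 30 min at room temperature.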

[15] = qHTS assay for environmental chemicals that activate the Aryl hydrocarbon Receptor (AhR) signaling pathway (AID 651777); details: 1A2-DRE human hepatoma cells, luciferase, 24 h; activation: stronger effect = higher value; further: % of control where 0% means no effect; nearly all actives have a fitted effect of over 15% in size
How it was run: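 Following a 24 hr incubation with test chemicals at 37 C and 5% CO2, 1A2-DRE human hepatoma cells received One-Glo reagent; after 30 min at room temperature, luciferase output reflected CYP1A2 induction via AhR.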

[16] = qHTS assay for small molecule agonists of the antioxidant response element (ARE) signaling pathway measured by Nrf2-dependant transcriptional activity (AID 720636; active means well fitted curve in the direction sought with a large enough effect in the repeat runs; an effect the other way counts as inactive or inconclusive;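 further: HepG2 cells with an ARE-driven luciferase reporter; % of control where 0% means no effect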)
How it was run: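 ONE-Glo luminescence, read 30 min after reagent addition at room temperature, reflected ARE reporter activity in HepG2 cells that had been incubated with compound for 16 hr at 37 C in 1% dialyzed FBS.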

[17] = target: Nuclear receptor subfamily 1 group I member 2 (Rattus norvegicus) (UniProt Q9R1A7); assay: qHTS assay for small molecule activators of the rat pregnane X receptor (rPXR) signaling pathway (AID 651751; call rule not given here; further: 0% is about no effect); details: rPXR reporter cells, luciferase (One-Glo), 24 h
[18] = target: Glucocorticoid receptor (Homo sapiens) (UniProt P04150); assay: qHTS assay for small molecule antagonists of glucocorticoid receptor signaling (AID 588533; active means well fitted inhibition curve with a large enough effect in the signal ratio, with a control signal flat, not every such curve was filed as active; the % refers to the signal ratio)
How it was run: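 Antagonist-mode qHTS: compound titrations added to GRE-bla HeLa cells, then dexamethasone 2 nM final; 18 h, 37 C. CCF4 FRET fluorescence normalized to dexamethasone and DMSO; IC50 from Hill fit.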

[19] = qHTS assay for small molecule agonists of retinoid X receptor alpha signaling (AID 588544; calls by dose curve;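 on activation: 0% = DMSO basal wells and 100% = reference agonist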); details: HEK293T RXRa-UAS-bla, beta-lactamase reporter, 18 h; 530 nm emission
[20] = target: Retinoic acid receptor RXR-alpha (Homo sapiens) (UniProt P19793); assay: as above

Bile acid receptor (Homo sapiens), sequence (Q96RI1 whole entry, looked up): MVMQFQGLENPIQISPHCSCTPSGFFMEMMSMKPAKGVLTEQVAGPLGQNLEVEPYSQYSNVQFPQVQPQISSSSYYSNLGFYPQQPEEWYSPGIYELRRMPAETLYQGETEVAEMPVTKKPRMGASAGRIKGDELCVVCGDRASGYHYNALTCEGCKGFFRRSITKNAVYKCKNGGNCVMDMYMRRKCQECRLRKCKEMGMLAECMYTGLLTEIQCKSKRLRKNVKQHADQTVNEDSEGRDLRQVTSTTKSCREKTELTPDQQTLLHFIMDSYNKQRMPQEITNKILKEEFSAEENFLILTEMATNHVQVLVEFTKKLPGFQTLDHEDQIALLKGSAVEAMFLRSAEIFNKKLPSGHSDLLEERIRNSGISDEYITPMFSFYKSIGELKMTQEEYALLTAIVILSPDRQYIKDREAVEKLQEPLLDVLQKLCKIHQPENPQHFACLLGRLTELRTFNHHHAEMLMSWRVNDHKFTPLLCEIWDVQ
Glucocorticoid receptor (Homo sapiens), sequence (P04150 whole entry, looked up): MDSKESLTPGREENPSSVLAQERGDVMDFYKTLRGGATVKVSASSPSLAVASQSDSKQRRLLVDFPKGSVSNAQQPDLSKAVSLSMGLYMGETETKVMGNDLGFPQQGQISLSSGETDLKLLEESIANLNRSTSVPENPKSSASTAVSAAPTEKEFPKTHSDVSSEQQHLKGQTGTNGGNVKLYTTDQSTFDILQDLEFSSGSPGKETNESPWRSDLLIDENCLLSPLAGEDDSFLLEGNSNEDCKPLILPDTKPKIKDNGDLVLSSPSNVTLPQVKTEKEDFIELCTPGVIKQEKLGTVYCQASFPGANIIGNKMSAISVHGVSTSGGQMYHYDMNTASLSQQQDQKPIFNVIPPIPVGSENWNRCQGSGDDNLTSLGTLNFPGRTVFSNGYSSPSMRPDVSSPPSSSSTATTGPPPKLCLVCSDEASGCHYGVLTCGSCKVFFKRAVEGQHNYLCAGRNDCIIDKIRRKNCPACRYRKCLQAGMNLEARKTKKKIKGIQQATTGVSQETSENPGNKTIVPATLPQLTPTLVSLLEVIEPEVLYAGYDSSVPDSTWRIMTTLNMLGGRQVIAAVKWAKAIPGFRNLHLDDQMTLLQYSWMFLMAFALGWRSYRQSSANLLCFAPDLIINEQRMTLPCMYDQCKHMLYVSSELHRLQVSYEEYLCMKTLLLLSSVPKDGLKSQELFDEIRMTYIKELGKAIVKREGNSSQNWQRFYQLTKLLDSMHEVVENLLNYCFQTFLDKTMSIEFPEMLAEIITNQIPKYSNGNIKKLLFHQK
Vitamin D3 receptor (Homo sapiens), sequence (P11473 whole entry, looked up): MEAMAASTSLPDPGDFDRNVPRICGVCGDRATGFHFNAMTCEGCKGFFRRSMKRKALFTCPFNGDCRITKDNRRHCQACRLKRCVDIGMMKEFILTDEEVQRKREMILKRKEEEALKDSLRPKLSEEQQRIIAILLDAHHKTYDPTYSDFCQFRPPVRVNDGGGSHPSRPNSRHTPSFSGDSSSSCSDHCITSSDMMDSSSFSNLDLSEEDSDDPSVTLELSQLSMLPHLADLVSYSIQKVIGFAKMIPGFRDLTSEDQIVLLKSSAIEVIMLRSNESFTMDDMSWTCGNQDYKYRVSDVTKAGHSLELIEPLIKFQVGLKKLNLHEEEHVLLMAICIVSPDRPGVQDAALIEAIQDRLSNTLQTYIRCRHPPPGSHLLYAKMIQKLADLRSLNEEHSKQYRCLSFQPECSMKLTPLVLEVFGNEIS
Thyroid hormone receptor beta (Homo sapiens), sequence (P10828 whole entry, looked up): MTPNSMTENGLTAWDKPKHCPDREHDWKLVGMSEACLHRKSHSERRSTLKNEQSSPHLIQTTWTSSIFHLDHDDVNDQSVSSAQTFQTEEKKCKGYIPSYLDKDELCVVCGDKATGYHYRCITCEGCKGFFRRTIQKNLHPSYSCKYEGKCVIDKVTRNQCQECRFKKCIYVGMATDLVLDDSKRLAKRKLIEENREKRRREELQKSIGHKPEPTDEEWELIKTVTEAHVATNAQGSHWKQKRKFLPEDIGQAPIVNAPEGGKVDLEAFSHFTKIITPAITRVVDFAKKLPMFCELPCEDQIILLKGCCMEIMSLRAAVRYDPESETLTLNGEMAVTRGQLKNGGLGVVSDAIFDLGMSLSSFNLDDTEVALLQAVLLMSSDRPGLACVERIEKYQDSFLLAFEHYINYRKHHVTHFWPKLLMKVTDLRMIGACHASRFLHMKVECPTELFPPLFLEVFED
Peroxisome proliferator-activated receptor alpha (Homo sapiens), sequence (Q07869 whole entry, looked up): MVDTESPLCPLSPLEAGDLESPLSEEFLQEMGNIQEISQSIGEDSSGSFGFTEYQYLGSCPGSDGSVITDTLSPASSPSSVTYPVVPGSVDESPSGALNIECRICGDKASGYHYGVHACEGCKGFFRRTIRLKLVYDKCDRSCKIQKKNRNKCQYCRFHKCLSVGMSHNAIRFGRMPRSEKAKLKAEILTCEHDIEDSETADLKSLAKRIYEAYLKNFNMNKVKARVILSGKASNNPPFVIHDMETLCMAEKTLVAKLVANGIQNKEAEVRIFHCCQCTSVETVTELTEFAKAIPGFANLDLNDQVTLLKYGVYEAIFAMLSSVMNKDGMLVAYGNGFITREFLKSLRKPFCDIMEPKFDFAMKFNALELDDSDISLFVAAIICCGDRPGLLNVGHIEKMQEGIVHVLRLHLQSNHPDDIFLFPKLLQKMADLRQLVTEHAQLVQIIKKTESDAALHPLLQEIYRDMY
Retinoic acid receptor RXR-alpha (Homo sapiens), sequence (P19793 whole entry, looked up): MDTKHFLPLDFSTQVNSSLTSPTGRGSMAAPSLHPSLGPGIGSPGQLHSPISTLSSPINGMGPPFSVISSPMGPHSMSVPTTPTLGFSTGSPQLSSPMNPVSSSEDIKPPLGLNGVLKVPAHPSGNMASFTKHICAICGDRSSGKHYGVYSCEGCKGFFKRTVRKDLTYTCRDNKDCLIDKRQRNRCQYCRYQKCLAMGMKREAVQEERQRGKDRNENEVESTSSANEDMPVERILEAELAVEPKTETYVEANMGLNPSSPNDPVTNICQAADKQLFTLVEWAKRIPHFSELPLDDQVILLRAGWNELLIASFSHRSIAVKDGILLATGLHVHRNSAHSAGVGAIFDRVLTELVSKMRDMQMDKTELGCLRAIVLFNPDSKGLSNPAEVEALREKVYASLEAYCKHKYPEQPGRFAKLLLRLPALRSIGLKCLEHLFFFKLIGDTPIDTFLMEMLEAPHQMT
Nuclear receptor subfamily 1 group I member 2 (Rattus norvegicus), sequence (Q9R1A7 whole entry, looked up): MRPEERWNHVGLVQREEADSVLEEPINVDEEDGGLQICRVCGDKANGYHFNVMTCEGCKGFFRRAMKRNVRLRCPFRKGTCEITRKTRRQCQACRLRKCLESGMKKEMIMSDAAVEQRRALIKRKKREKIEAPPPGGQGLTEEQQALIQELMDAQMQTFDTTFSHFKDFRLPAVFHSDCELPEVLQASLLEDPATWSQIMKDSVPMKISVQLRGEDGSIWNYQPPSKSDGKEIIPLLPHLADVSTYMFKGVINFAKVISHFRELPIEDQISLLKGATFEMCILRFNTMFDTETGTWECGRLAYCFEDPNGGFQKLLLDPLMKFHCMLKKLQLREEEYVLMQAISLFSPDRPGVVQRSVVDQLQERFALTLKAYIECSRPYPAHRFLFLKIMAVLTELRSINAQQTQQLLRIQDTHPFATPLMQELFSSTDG
Peroxisome proliferator-activated receptor delta (Homo sapiens), sequence (Q03181 whole entry, looked up): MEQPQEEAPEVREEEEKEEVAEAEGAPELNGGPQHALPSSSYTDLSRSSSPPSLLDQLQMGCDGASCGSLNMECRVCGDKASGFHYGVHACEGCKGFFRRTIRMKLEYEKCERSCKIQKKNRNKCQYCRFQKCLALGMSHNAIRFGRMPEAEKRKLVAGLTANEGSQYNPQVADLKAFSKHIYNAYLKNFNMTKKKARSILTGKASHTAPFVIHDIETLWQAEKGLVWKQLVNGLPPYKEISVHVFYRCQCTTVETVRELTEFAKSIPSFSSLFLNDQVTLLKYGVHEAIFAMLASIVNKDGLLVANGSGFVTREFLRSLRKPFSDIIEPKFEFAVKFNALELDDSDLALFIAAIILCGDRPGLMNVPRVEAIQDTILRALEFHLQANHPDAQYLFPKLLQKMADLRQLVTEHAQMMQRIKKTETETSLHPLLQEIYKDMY

CNc1cnn(-c2cccc(C(F)(F)F)c2)c(=O)c1Cl
-2.6%: max response [7]
inactive: activation [1] -1.1% | outcome [2] | Potency [4] | outcome [5] | Potency [6] | max response [8] 8.14% | activity change % (negative = inhibition) [9] 8.76% | activation [10] 1.24% | max response [11] -1.19% | max response [12] 3.99% | max response [13] -7.33% | Potency [14]
18.9%: max response [3]

CCOP(=O)(OCC)Oc1cc(C)nc(C(C)C)n1
13.6%: max response [7]
22.9%: max response [3]
inactive: activation [1] -3.07% | outcome [2] | Potency [6] | max response [8] 18.7% | activation [10] -7.84% | activation [15] -0.423% | max response [11] -1.71% | Potency [16] | max response [12] 16.1% | max response [13] 7.77% | max response [17] -12.9%

COP(=O)(OC)Oc1nc(Cl)c(Cl)cc1Cl
inactive: activation [1] -2.92% | Potency [18] | outcome [5] | Potency [20] | Potency [6] | max response [8] 1.04% | activity change % (negative = inhibition) [9] -14.5% | activation [10] 6.76% | activation [15] 1.43% | max response [11] -0.672% | Potency [16] | max response [12] -0.97% | max response [13] -6.19% | Potency [14] | max response [17] 0.764%
-0.949%: max response [7]
28.3%: max response [19]

CCCCC(O)(Cn1cncn1)c1ccc(Cl)cc1Cl (stereo unspecified)
-34%: max response [3]
-3.36%: max response [7]
inactive: activation [1] -2.88% | Potency [18] | outcome [5] | max response [8] -17.2% | activation [10] -5.41% | activation [15] 2.7% | max response [11] 9.57% | Potency [16] | max response [12] -0.171% | max response [13] -16.7% | Potency [14]

CCC[CH2][Sn]([CH2]CCC)([CH2]CCC)[CH2]CCC
inactive: activation [1] 3.44% | Potency [18] | outcome [2] | Potency [4] | outcome [5] | Potency [6] | max response [8] 4.03% | activity change % (negative = inhibition) [9] -9.45% | activation [10] -3.46% | activation [15] 0.926% | Potency [16] | max response [12] 1.93% | max response [13] -5.3% | Potency [14] | max response [17] 8.28%
0.148%: max response [3]
6.88%: max response [7]

COC(C)(C)CCC[C@H](C)C/C=C/C(C)=C/C(=O)OC(C)C
-16.5%: max response [7]
10.5%: max response [19]
inactive: Potency [20] | Potency [6] | max response [8] 6.26% | activity change % (negative = inhibition) [9] -10.3% | activation [10] -4.16% | activation [15] -0.0877% | max response [11] 0.0369% | Potency [16] | max response [12] -6.46% | max response [13] -5.99% | Potency [14]

CC(O)CN(CC(C)O)CC(C)O (stereo unspecified)
-32.2%: max response [3]
inactive: activation [1] 0.256% | Potency [18] | Potency [6] | max response [8] 3.2% | activity change % (negative = inhibition) [9] 25% | activation [10] -9.86% | max response [11] -2.83% | Potency [16] | max response [12] -8.2% | max response [13] -4.13% | Potency [14] | max response [17] -0.821%
-0.813%: max response [7]

O=CNC(N1CCN(C(NC=O)C(Cl)(Cl)Cl)CC1)C(Cl)(Cl)Cl (stereo unspecified)
-14.2%: max response [19]
26.2%: max response [3]
inactive: Potency [18] | outcome [2] | outcome [5] | Potency [20] | Potency [6] | activity change % (negative = inhibition) [9] -18.1% | activation [10] -7.11% | activation [15] 0.502% | max response [11] -1.75% | Potency [16] | max response [12] -22.2% | max response [13] -20.2% | Potency [14]
